Measurements as given in paper PMC4336329 (PLoS ONE, 2015).
Hit rate of the full screen: of about 310,000 compounds, about 14,000 (4.5%) showed an effect of 50% or more. The effect is printed as a negative number. Shown is part of a subset that was picked to be rich in strong results.

What follows are molecules tested against human ether-à-go-go-related gene (hERG) potassium channel (human, UniProt Q12809) (assay: primary screen, population patch clamp on CHO cells stably expressing hERG; higher = less effect of the substance).
human ether-à-go-go-related gene (hERG) potassium channel, sequence (Q12809 whole entry, looked up): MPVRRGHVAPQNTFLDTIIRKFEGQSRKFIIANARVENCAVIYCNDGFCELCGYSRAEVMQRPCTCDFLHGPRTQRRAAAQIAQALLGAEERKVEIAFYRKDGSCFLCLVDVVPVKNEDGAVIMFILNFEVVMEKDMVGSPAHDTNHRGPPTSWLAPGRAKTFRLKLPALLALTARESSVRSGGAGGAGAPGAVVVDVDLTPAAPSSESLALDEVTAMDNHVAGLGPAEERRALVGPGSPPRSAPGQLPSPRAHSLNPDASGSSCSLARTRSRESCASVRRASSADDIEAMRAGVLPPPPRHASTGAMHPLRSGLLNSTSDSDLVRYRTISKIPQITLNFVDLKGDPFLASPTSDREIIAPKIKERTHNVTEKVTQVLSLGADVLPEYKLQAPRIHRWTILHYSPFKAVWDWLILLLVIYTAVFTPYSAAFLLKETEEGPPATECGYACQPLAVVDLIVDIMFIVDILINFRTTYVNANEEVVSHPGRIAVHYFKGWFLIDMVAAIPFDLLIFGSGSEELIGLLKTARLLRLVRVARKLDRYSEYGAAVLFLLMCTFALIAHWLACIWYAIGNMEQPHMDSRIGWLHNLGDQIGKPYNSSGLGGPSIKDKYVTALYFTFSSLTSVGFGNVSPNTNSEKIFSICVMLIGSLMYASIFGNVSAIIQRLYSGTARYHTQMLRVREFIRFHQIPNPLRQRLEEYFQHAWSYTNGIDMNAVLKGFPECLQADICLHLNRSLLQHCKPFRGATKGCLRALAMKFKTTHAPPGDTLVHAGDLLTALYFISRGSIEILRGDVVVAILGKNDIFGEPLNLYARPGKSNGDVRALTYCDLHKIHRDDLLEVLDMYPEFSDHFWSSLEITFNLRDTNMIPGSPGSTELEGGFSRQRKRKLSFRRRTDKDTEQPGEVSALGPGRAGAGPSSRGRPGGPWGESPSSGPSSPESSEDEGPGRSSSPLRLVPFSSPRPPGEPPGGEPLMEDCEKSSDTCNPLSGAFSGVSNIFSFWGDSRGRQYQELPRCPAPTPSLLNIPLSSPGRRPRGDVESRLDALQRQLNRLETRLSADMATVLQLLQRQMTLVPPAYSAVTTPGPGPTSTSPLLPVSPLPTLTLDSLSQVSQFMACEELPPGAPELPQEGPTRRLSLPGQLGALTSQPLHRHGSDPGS
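Further: peak tail current of the secondary pulse compared with the same well before compound.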

Structure (SMILES) | hERG current change (%, negative = inhibition) at 10uM [%]
C=CCn1c(SCC(=O)N2CCOCC2)nnc1C(C)NC(=O)c1ccccc1 (stereo not shown) | 13.4
CC(C)c1ccc(/C=N/N2CCCCC2)cc1.O=C(O)C(=O)O | -84.3
COC(=O)[C@@H](NC(=O)c1ccc2c(c1)S(=O)(=O)c1ccccc1C2=O)C(C)C | 8.57
COc1cccc(/C=C(\CC(=O)O)c2nc3ccccc3s2)c1 | 11.6
COC(=O)Cn1cnc2c(C#N)c3n(c2c1=O)CCCCC3 | -8.01
COc1cc(/C=N\NC(=O)c2ccc(C)nc2)ccc1OC(=O)c1ccc2c(c1)OCO2 | -7.08
O=[N+]([O-])c1cccc(Cl)c1NCCNc1ncc(C(F)(F)F)cc1Cl | 15.6
CN(CC(=O)Nc1cccc(F)c1)C(=O)c1ccc(NC2CC2)c([N+](=O)[O-])c1 | -68.5
O=C(O)c1ccc(/C=N/NC(=O)c2ccc3c(c2)OCCO3)cc1 | 16.1
Cc1nnc2ccc(-c3ccc(NS(=O)(=O)c4ccc(F)cc4F)cc3)nn12 | -25.2
COc1ccccc1CNC(=O)CCCOc1cc(=O)n(C)c2ccccc12 | 4.57
Cc1ccc(NC(=O)CSc2ccc3nnc(CCNC(=O)c4ccccc4)n3n2)c(C)c1 | -18
O=C1N=C(c2ccccc2)S/C1=C\c1cccs1 | 5.19
CN1CCC(OC(=O)Cc2ccccc2)CC1.Cl | 5.22
O=C(NNC(=O)C1[C@H]2CCCC[C@@H]12)Nc1cccc2ccccc12 (stereo partly shown) | -6.11
Cc1cc(C(=O)N2CCCC(N3CCN(c4cccc(C(F)(F)F)c4)CC3)C2)c(C)o1 (stereo not shown) | -23.2
CCCCCCn1c(CN2CCCCC2CC)nc2c1c(=O)n(C)c(=O)n2C (stereo not shown) | -51.9
O=C(NCCN1CCN(C(=O)c2cccc([N+](=O)[O-])c2)CC1)C(=O)NCc1ccc(Cl)cc1 | -50.1
CCOC(=O)N1CCN(CC(O)COc2c(OC)cccc2OC)CC1.Cl (stereo not shown) | 2.85
Cn1cccc1/C=C1\SC(=O)N(c2ccc(O)cc2)C1=O | 0.777

Structure (SMILES) | hERG current change (%, negative = inhibition) at 10uM [%]
Br.C=CCn1c(=N)n(CC(=O)c2ccc(Cl)cc2)c2ccccc21 | -36.1
CC(C)(C)C(=O)Nc1sc2c(c1C#N)CCCCC2 | 2.28
CC1(c2ccc(OC(F)F)cc2)NC(=O)N(CC(=O)Nc2ccc(F)cc2)C1=O (stereo not shown) | -45.5
O=C1CC2(CCN(C(=O)c3ccc([N+](=O)[O-])cc3)CC2)Oc2ccccc21 | -87.9
Cc1ccc(Cl)cc1N1CCN(CC(O)COC(C)C)CC1.Cl (stereo not shown) | -63.7
CC(C)CC(c1nnnn1CCc1ccccc1)N1CCN(C(=O)c2ccco2)CC1 (stereo not shown) | -46.6
CCOc1ccccc1OCCCC(=O)NNC(=O)c1nn(C)c(=O)c2ccccc12 | -20.3
COc1ccc(CN2CCN(CCCc3ccccc3)C(CCO)C2)cc1OC (stereo not shown) | -72.8
O=C(O)CC1S/C(=N/N=C/C=C/c2ccccc2)NC1=O (stereo not shown) | 0.632
Cc1cccn2c(Nc3ccccc3)c(-c3ccccn3)nc12 | 1.81
O=C(Nc1ccc2nc(-c3ccc4nc[nH]c4c3)[nH]c2c1)c1cccs1 | 17.1
O=C(Nc1ccc(F)c([N+](=O)[O-])c1)C1CC(=O)N(Cc2ccccc2)C1 (stereo not shown) | -34.4
Cc1cc(N2CCN(Cc3cn(C)nc3-c3ccccc3F)CC2)cc(C)n1 | -35
CCOc1ccc(NC(=O)N2CC=C(n3c(=O)[nH]c4ccccc43)CC2)cc1 | -8.9
O=C(NCc1nc2ccccc2[nH]1)C1=C[C@H](c2ccc(Br)cc2)C[C@H](OCc2ccc(CO)cc2)O1 | 3.89
O=C(Oc1ccc(Cl)cc1)c1ccc(COC(=O)c2cnccn2)cc1 | 14.9
CCN(CC)S(=O)(=O)c1ccc2c(c1)nc(SCC(=O)N1CCCCCC1)n2-c1ccc(OC)cc1 | -21
CN(CC(=O)Nc1ccc(Cl)c(Cl)c1)C(=O)CC1OC(=O)c2ccccc21 (stereo not shown) | -70.3
CCCN(CCC)CC(O)Cn1c2ccccc2c2ccccc21 (stereo not shown) | -32.1
CCOC(=O)C1(Cc2cccc(OC)c2)CCN(Cc2ccon2)CC1 | 1.68

Structure (SMILES) | hERG current change (%, negative = inhibition) at 10uM [%]
COc1ccccc1CNS(=O)(=O)c1cc2c3c(c1)CCN3C(=O)CC2 | -4.02
Clc1ccc(/C=N/N2CCCCC2)cc1 | 7.36
O=S(=O)(NCc1ccccn1)c1ccc2c(c1)OCCO2 | 10.5
CCCC(C)NC(=O)c1nc(-c2ccccc2)n(-c2ccccc2)n1 (stereo not shown) | -55.7
O=C(/C=C/c1ccc2c(c1)OCO2)Nc1cccnc1 | -66.4
CCOc1ccc(C(=O)C2CCN(C(=O)c3ccccc3C(=O)O)CC2)cc1 | -5.42
Cc1nn(C)c(C)c1S(=O)(=O)N(CC(=O)NCCCN1CCC(C)CC1)c1ccc(C(C)C)cc1 | -64.7
CCOc1ccc(-c2nc(N)ncc2Oc2cccc(OC)c2)c(O)c1 | 6.7
c1ccc2oc(C3=NNC(=NC4CC4)SC3)cc2c1 | -58.5
c1ccc(-n2cc(CN3CCC(N4CCOCC4)CC3)c(-c3ccc4c(c3)OCO4)n2)cc1 | -50.8
CCc1ccc(C(=O)CC2(O)C(=O)N(CN3CCOCC3)c3ccccc32)cc1 (stereo not shown) | 7.69
CC(C)CN(C(=O)c1ccc(S(=O)(=O)N2CCCC2)cc1)C1CCS(=O)(=O)C1 (stereo not shown) | -3.52
CN(Cc1cc2ccccc2[nH]c1=O)C(=O)COc1ccccc1 | -8.32
Cc1cc(C)nc(N2CCN(c3ccc(F)cc3)CC2)n1 | 13.2
CC1=C(C(=O)OCC2CCCO2)C(c2ccccc2OC(C)C)C2=C(CC(c3ccco3)CC2=O)N1 (stereo not shown) | -57.8
CCOc1ccccc1N1CCN(C(=O)NCc2ccc(F)cc2)CC1 | -9.29
COc1cc(NC(=O)CCN2CCN(C/C=C/c3ccccc3)CC2)cc(OC)c1 | -69.3
Cc1ccc(-c2c(C(=O)NCc3ccc(F)cc3)oc(=O)c3ccccc23)cc1 | -13
